Reference: the supplement of paper PMC11732987, “Enantioselective OTUD7B fragment discovery through chemoproteomics screening and high-throughput optimisation” (Communications Chemistry, 2025)
Values without a mark were called inactive.

Compound: ClCC(=O)N1CCc2nc(ncc2C1)-c1ccccc1
Assay: log2 ratio of Biotin-Ahx-Ub-VS probe labelling (compound/DMSO); higher = less target engagement, active = hit call of the paper (q ≤ 0.05, log2 ratio ≤ -1)
Conditions: compound concentration: 200uM; treatment time: 3 h
In short: (§1)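 HEK293T lysate (495 µg per sample, in Tris/CHAPS/IGEPAL buffer with protease inhibitors) was exposed in triplicate to compound at 50 or 200 µM, or to DMSO, for 3 h, then to Biotin-Ahx-Ub-VS (0.5 µM final) for 1 h. The labelled DUBs were enriched on NeutrAvidin, digested with LysC and trypsin, and analysed by diaPASEF LC-MS/MS. Average base-two log ratios of compound over DMSO came from median-normalised label-free quantities by unpaired t-test. Only proteins with at least 2 unique peptides were used.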

UniProt Q93008, sequence (Q93008 whole entry): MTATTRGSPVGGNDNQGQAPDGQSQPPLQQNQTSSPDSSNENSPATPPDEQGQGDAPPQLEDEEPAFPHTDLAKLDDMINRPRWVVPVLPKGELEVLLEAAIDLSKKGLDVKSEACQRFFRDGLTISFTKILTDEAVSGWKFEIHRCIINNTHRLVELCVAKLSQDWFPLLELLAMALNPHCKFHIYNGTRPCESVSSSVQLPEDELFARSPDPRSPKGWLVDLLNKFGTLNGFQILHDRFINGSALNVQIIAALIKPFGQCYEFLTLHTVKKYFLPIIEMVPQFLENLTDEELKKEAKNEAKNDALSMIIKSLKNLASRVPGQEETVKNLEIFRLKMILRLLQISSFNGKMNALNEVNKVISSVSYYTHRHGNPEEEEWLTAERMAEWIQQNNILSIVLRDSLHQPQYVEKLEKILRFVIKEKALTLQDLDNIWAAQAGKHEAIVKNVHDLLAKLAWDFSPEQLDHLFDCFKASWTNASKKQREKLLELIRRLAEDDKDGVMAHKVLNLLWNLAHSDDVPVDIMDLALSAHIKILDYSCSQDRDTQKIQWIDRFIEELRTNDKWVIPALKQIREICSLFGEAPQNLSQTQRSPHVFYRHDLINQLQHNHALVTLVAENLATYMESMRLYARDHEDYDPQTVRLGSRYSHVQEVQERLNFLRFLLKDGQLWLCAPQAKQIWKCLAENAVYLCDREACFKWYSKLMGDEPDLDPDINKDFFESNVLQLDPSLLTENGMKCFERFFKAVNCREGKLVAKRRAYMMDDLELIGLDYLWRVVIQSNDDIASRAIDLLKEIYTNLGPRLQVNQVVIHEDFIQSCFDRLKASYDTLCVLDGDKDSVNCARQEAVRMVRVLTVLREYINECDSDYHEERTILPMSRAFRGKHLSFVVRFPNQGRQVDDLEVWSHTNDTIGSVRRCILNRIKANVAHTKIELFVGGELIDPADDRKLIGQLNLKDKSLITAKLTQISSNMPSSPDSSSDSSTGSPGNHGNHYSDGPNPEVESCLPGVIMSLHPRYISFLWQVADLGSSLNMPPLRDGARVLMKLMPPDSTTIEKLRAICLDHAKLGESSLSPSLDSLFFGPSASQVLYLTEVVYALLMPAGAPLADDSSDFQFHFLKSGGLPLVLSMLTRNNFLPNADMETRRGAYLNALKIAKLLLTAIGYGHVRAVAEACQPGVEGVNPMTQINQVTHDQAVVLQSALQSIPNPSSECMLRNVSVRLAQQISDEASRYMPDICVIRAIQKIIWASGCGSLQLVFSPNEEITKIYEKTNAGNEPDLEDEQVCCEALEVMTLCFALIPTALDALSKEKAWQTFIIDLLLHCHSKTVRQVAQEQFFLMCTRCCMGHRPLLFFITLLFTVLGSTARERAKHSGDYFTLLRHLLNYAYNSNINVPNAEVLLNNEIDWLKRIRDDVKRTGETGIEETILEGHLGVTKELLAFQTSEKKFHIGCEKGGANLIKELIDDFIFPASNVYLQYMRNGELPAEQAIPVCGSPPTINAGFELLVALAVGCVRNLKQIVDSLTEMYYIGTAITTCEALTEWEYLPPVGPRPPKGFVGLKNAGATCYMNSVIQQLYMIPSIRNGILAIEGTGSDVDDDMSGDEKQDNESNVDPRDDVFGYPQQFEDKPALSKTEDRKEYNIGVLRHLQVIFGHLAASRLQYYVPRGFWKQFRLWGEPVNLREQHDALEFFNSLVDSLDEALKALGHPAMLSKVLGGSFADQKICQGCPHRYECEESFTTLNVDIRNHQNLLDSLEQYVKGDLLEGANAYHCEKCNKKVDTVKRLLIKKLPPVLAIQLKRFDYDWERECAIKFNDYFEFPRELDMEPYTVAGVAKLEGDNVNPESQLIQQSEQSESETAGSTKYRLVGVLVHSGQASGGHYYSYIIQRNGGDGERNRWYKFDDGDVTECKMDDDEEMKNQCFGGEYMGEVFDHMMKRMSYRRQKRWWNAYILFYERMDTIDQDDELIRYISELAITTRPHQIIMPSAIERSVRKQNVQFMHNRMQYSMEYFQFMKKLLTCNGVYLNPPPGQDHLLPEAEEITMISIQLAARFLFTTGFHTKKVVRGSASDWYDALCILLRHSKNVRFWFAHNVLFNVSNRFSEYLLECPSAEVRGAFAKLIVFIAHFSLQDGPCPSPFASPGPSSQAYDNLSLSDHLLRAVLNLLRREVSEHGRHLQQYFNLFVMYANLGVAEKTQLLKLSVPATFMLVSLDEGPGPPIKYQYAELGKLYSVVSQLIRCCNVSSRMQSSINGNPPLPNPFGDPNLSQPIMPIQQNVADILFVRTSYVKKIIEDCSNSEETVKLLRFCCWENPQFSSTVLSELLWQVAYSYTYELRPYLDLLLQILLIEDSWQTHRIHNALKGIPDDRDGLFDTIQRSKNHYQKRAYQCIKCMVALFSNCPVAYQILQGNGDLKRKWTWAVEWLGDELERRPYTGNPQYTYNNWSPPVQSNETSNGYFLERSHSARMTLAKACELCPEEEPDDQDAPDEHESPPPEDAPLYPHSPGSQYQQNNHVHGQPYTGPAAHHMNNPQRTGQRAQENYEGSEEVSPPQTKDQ
UniProt Q9P275, sequence (Q9P275 whole entry): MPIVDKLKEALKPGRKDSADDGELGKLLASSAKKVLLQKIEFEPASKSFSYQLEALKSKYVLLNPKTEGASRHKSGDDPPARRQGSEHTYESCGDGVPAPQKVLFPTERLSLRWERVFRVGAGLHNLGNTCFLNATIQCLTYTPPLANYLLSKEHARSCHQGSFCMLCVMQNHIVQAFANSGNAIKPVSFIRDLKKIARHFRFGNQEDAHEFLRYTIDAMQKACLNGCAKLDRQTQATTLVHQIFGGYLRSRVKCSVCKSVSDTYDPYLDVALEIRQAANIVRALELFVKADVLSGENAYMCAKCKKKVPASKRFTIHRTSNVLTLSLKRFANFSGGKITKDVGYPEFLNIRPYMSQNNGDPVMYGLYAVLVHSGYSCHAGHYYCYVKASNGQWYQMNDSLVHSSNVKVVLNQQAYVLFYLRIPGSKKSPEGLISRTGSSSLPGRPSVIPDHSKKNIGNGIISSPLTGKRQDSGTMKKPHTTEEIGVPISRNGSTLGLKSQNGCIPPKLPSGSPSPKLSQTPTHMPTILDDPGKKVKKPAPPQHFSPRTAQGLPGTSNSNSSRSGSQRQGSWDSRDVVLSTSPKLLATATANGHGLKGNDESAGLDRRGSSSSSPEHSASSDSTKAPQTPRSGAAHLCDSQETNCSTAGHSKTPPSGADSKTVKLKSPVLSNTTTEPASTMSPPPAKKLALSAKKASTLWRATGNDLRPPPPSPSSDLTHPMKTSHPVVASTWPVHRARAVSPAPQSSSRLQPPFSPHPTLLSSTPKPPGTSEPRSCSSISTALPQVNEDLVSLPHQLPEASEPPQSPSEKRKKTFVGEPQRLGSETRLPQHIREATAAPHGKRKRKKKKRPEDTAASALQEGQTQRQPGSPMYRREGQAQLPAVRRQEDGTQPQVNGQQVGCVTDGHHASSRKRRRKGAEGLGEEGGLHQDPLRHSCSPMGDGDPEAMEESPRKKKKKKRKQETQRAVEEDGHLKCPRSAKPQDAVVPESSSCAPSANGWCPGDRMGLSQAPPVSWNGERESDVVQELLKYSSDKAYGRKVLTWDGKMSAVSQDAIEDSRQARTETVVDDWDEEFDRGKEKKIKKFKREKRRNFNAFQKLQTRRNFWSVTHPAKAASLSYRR
UniProt Q92560, sequence (Q92560 whole entry): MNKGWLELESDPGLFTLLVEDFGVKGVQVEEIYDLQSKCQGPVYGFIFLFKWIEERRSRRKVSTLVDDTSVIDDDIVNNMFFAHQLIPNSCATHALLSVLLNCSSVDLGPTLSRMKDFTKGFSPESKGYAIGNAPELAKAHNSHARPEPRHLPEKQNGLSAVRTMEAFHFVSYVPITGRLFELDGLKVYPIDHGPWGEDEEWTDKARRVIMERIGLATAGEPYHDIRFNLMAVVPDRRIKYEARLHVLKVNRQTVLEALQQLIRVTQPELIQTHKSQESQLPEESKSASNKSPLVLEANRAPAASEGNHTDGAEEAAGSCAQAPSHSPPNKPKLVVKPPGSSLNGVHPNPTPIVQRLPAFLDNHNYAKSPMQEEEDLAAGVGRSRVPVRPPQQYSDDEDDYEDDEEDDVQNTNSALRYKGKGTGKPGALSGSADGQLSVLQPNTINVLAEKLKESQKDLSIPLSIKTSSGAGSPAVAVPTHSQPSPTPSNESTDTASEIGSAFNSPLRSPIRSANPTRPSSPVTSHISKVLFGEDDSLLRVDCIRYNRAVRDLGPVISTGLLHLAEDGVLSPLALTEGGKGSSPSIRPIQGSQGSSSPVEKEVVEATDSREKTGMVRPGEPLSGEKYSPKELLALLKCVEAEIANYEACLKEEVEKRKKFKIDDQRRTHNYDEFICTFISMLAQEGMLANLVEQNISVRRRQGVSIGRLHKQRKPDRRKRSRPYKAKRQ
UniProt Q92905, sequence (Q92905 whole entry, looked up): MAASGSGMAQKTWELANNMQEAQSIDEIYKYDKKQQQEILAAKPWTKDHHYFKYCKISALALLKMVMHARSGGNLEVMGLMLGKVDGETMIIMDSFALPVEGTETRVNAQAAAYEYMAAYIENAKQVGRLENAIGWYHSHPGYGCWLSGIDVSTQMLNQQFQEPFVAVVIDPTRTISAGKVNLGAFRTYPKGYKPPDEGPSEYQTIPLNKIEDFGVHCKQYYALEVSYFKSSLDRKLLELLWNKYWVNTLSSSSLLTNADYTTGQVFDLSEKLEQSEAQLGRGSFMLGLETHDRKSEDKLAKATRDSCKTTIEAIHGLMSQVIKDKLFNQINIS
UniProt Q8N6M0, sequence (Q8N6M0 whole entry): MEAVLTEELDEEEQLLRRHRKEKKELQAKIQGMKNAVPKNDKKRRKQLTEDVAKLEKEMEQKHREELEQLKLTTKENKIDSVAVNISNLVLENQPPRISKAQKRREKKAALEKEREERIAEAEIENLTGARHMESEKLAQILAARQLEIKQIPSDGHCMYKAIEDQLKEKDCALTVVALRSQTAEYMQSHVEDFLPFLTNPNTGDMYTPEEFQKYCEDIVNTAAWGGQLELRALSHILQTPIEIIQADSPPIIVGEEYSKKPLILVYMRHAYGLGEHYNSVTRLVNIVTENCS

Row | Target | log2 ratio of Biotin-Ahx-Ub-VS probe labelling
1 | USP54 (UniProt Q70EL1) | -2.39 (active)
2 | UniProt Q5T2D3 | -0.186
3 | USP28 (UniProt Q96RU2) | -0.716
4 | UniProt Q70EL2 | -1.03 (active)
5 | USP22 (UniProt Q9UPT9) | -0.339
6 | OTUD6B (UniProt Q8N6M0) | -0.718
7 | EIF3F (UniProt O00303) | 0.268
8 | USP36 (UniProt Q9P275) | -0.252
9 | USP16 (UniProt Q9Y5T5) | -1.62 (active)
10 | UCHL5 (UniProt Q9Y5K5) | -0.459
11 | OTUD7B (UniProt Q6GQQ9) | -1.67 (active)
12 | USP14 (UniProt P54578) | 0.0841
13 | USP7 (UniProt Q93009) | -1.58 (active)
14 | USP34 (UniProt Q70CQ2) | -0.403
15 | OTUB1 (UniProt Q96FW1) | -0.309
16 | USP9X (UniProt Q93008) | -0.622
17 | COPS5 (UniProt Q92905) | 0.395
18 | USP10 (UniProt Q14694) | -0.151
19 | USP46 (UniProt P62068) | -1.12 (active)
20 | YOD1 (UniProt Q5VVQ6) | 0.0411
21 | BAP1 (UniProt Q92560) | -1.91 (active)
22 | UniProt P51784 | -0.284
23 | USP25 (UniProt Q9UHP3) | 0.332
24 | UniProt Q9UGI0 | -0.223

Compound: ClCC(=O)N1CCc2nocc2C1
Assay: as above
Conditions: compound concentration: 50uM; treatment time: 3 h
In short: as §1

Row | Target | log2 ratio of Biotin-Ahx-Ub-VS probe labelling
25 | USP54 (UniProt Q70EL1) | -0.519
26 | UniProt Q5T2D3 | -0.173
27 | USP28 (UniProt Q96RU2) | -0.192
28 | UniProt Q70EL2 | -0.0582
29 | USP22 (UniProt Q9UPT9) | 0.0391
30 | OTUD6B (UniProt Q8N6M0) | -0.255
31 | EIF3F (UniProt O00303) | -0.16
32 | USP36 (UniProt Q9P275) | -0.06
33 | USP16 (UniProt Q9Y5T5) | -0.0383
34 | UCHL5 (UniProt Q9Y5K5) | -0.287
35 | OTUD7B (UniProt Q6GQQ9) | -1.21 (active)
36 | USP14 (UniProt P54578) | -0.186
37 | USP7 (UniProt Q93009) | -0.316
38 | USP34 (UniProt Q70CQ2) | 0.31
39 | OTUB1 (UniProt Q96FW1) | -0.139
40 | USP9X (UniProt Q93008) | -0.15
41 | COPS5 (UniProt Q92905) | -0.35
42 | USP10 (UniProt Q14694) | -0.2
43 | USP46 (UniProt P62068) | -0.22
44 | YOD1 (UniProt Q5VVQ6) | -0.0213
45 | BAP1 (UniProt Q92560) | -0.448
46 | UniProt P51784 | -0.0884
47 | USP25 (UniProt Q9UHP3) | -0.946
48 | UniProt Q9UGI0 | -0.539
